Data taken from ChEMBL document CHEMBL4513216, “Probing the Open Global Health Chemical Diversity Library for Multistage-Active Starting Points for Next-Generation Antimalarials” (ACS Infect Dis, 2020).
The whole screen tested about 69,000 compounds, of which about 8,600 (12%) showed an effect of 50% or more. The sample holds strong results, similar compounds and a random draw of the others, so the mix is not that of the screen.

tested on: Plasmodium berghei; experiment: Screen against P. berghei liver stage (PbLuc), transformed with Luciferase, at 10uM; type: functional, HepG2; settings: tested at 10 uM

Compound | INHIBITION [%]
COCC(=O)N1CCC2(CC1)CN(c1ncccn1)CCO2 | 57.9
CC(C)(C)c1nccc(N2CCCCC2CNS(C)(=O)=O)n1 (centres undefined) | 16.6
COCC1CN(Cc2cc(C)on2)Cc2cn(CC3CCCC3)nc21 (centres undefined) | 15.3
CCOCc1nnc(NCc2cccnc2)o1 | -0.897
Cc1noc(NC(=O)c2ccccc2)n1 | -10.6
CC(C)(C)N1CC(C(=O)N2CC(Oc3ccc(F)cc3)C2)CC1=O (centres undefined) | 18.5
CN(C)CCN1C[C@@H]2CN(C(=O)C3CCOC3)C[C@@H]2C1=O (some centres undefined) | 12.7
CCOC(=O)N1CC(=O)N(Cc2ccc(OC)cc2)CC(O)C1 (centres undefined) | 68.4
CN(C)S(=O)(=O)N1CC[C@]2(C[C@@H](OCC3CC3)CO2)C1 | 57.1
Cc1[nH]c(=O)[nH]c(=O)c1CC(=O)N1CCCN(CC2CC2)C(C(C)C)C1 (centres undefined) | -69.3
CCn1cc(-c2cc(C(F)F)n3nc(CC(=O)O)nc3n2)cn1 | 53
O=C(C1=CCCC1)N1CCC2(CC1)CC(Oc1cccnc1)CO2 (centres undefined) | 41.3
O=C(CC1CC1)N1C[C@H]2CCN[C@H]2C1 | 24.6
CCOc1ccc(NC(=O)N2CCOC(C(N)=O)C2)cc1Cl (centres undefined) | -16.9
Cc1cnn(C(C)C(=O)NCC2CCN(c3cnn(C)c(=O)c3)CC2)c1 (centres undefined) | -9.08
CSc1ccccc1-n1ccnc1-c1cn(C2CCNCC2)nn1 | 3.96
CC(C)NC(=O)N1CCN(CC2CC2)CC2(CNC(=O)C2)C1 (centres undefined) | 69.6
COc1cccc(OC)c1CNC(Cc1ccsc1)c1ccc(C)cn1 (centres undefined) | 84.2
CC(C)c1cc(C(=O)N2CCCN(Cc3ccccc3)CC2)n[nH]1 | 48.4
CCN(CC1CCOCC1)C(=O)C1CC(=O)N(Cc2cccnc2)C1 (centres undefined) | 53.2
CCCc1noc(CN(C)Cc2ccc3c(c2)OCO3)n1 | 19.3
COc1ncccc1C(=O)N1CCCC1c1nc(-c2ccccc2)no1 (centres undefined) | 64.9
CCc1cccc(N2CCC(NC(=O)c3ccncc3)CC2)c1 | 23.5

Compound | INHIBITION [%]
Cc1ccc(C(=O)N2CCCCC2c2[nH]ncc2S(C)(=O)=O)cn1 (centres undefined) | 24.8
CCc1cnc(NCCCOC2CCCC2)nc1 | -27
Cc1nn(C)c(C)c1C(=O)NCc1ccnc(OCC(F)(F)F)c1 | 13.765
CCC1=N[C@@]2(CC[C@@H]3CN(CC4CC4)C[C@@H]32)C(=O)N1C | 24.5
CNc1cc(CNC(=O)c2ccccc2OC)nc(-c2ccncc2)n1 | 23.4
CCn1cc(S(=O)(=O)N2CCC(C)CC2)c(C)n1 | 4.35
O=C(c1cc2c(s1)CCOC2)N1CCCC1Cn1cccn1 (centres undefined) | 8.64
CN(C)CCN1CCO[C@H]2CN(C(=O)N(C)C)C[C@H]21 | 33.4
COc1ncccc1CN1Cc2nnn(C)c2C(COCC2CC2)C1 (centres undefined) | 28.4
COC(=O)CCN1CCC(NC(=O)OC(C)(C)C)CC1 | 50.2
Cc1ccc(C2COCCN2C(=O)c2ccc(N(C)C)cc2)o1 (centres undefined) | -0.79
O=c1[nH][nH]cc1-c1ccnc(NCCc2ccc(F)cc2)n1 | 20.4
COCc1nc(C(=O)OCC2CCN(c3ccccc3)C2)cs1 (centres undefined) | 18.3
CC(NC(=O)CCn1cccn1)c1cccs1 (centres undefined) | 61.5
Cn1ccnc1CN1CCC(F)(F)C2(CCN(c3cnccn3)C2)C1 (centres undefined) | -38.9
O=C(COCC(F)(F)C(F)F)N1CCC2(CCCN(CC3CC3)C2=O)C1 (centres undefined) | 27.8
O=C(CO[C@@H]1CC[C@H]2[C@H]1OCCN2CC1CCOCC1)N1CCCC1 | 11.9
Cn1cnnc1CNC(=O)c1ccc(Br)cc1O | -48.5
Cc1cnc(NC(=O)C(C)n2ccc(C(F)(F)F)n2)s1 (centres undefined) | 49.1
Cc1ccc(NC(=O)CNc2ccccc2C(N)=O)c(C)c1 | 39.1
O=C(c1cnccn1)N1C[C@H]2CC[C@@H](C1)N(S(=O)(=O)c1cccnc1)C2 | -6.34
Cc1ccc(C)c(-c2[nH]c3ccccc3c2C(=O)O)c1 | 13.5
CN(C)CCO[C@H]1CN(C(=O)c2cccs2)[C@@H]2COC[C@H]12 | -19.1

Compound | INHIBITION [%]
CN1CCN(C[C@H]2OC[C@@H]3CCN(Cc4ccsc4)C[C@@H]32)CC1 | 22.4
Fc1ccc(Sc2ccccc2CNC2=NCCN2)cc1 | 83.3
Cc1cc(C2CCC2)nc(N2CCC3(CCCNC3=O)C2)n1 (centres undefined) | 42.5
CC(C)COc1ccc(C2SCC(=O)Nc3c2c(=O)[nH]n3C(C)C)cc1 (centres undefined) | 52.4
CN(C)C(=O)C1(c2cnccn2)CCCN1C(=O)Cc1ccccc1 (centres undefined) | 28.475
COCc1cccc(NC(=O)NCCCN(C)S(C)(=O)=O)c1 | -10.8
O=C(c1cc2c(s1)CCC2)N1CCC(c2ccncc2)CC1 | 32.3
COc1c(CNC(c2ccccc2)c2ccc(F)cc2)c(C)nn1C (centres undefined) | 35.4
C[C@H]1C[C@H]2CN(C(=O)CC3CC3)CC[C@H]2O1 | 1.94
CC(C)OCC(=O)N1CCC(c2ncncc2-c2ccnc(N)c2)C1 (centres undefined) | 8.12
O[C@@H]1CC(CNCC2CC2)(COc2cccnc2)C[C@@H]1O (some centres undefined) | 51
CCS(=O)(=O)c1ccc(N2CCC(NC(=O)CCC(C)C)CC2)cc1 | 42.6
OCCNc1nccc(-c2c[nH]nc2-c2ccncc2)n1 | 41.2
O[C@@H]1CC(CNCC2CCCC2)(COc2cccnc2)C[C@@H]1O (some centres undefined) | -23.9
c1cc(-c2noc(CN3CCc4c(ncn4C4CC4)C3)n2)cs1 | 31.1
Cn1nc(C(C)(C)C)cc1NC(=O)Cn1ccnc1 | 11.2
CC(C(=O)NCC(F)(F)F)N1CCC(N2CCN(C)C2=O)CC1 (centres undefined) | 35.9
Cc1nc(C)c2c(n1)CCN(Cc1nccn1C)CC2 | 45.7
COCC(=O)N1CC[C@H]2C[C@H](C)O[C@@H]2C1 | 38.1
Cc1nn(C)c(C)c1NC(=O)CCn1ncc2ccc(Cl)cc21 | -14.7
c1ccc(-c2cc(CN3C[C@H]4CC[C@@H](C3)N(CC3CC3)C4)on2)cc1 | 48.2
OCc1csc(N2CCN(Cc3cccc(F)c3)CC2)n1 | 28.7
Cc1ccc(C(=O)N2C[C@@H](OCc3cccnc3)[C@H]3OCCC[C@H]32)o1 | 10.6

Compound | INHIBITION [%]
CN1C(=O)CC(C(=O)O)C12CCN(Cc1ccc(F)cc1Cl)CC2 (centres undefined) | 18.8
Cn1cnnc1C1CCCN(C(=O)COCc2ccccc2)C1 (centres undefined) | 45.7
COc1ccc(OC)c(CNCc2ccnc(N3CCCCC3)c2)c1 | 10.6
COc1ccc(CN2CC(O)CN(C(=O)OCC(C)(C)C)CC2=O)cc1 (centres undefined) | -15.6
Cn1cccc1C(=O)N1CCC2(CC1)CN(c1ccccn1)CCO2 | 28.5
CCSCCNc1nc(-c2ccccn2)nc2c1c(C)nn2C | 51.3
CC(C)O[C@H]1CN(C(=O)CCN2CCCCO2)C[C@@H]1O | 57.6
CN(C(=O)OC(C)(C)C)C1CCN(C(=O)c2ccc(Cl)o2)C1 (centres undefined) | -12.3
O=C(NCC1CC1)[C@@H]1CC[C@@H]2[C@@H](CCN2Cc2ccco2)O1 | -35
CCCN1CCC(CC(=O)N2CC(C)(C)[C@@](C)(O)C2)CC1 | 57.2
Cc1cc(C2CCN(C(=O)c3cnn(C)c3)CC2)ccn1 | -4.51
c1nc2c(c(N3CCOCC3)n1)CCNCC2 | 27.5
COCCN1CCC(Nc2ccc(C#N)cc2F)CC1 | 21.7
CC1CCN(c2ccc(=O)n(CC(=O)N(C)Cc3ccccc3)n2)CC1 | -17.1
CCOc1ncccc1CNc1nnc(C)c(C)c1C#N | -23.45
CN(C)Cc1cc(=O)n2c(n1)CN(S(=O)(=O)C1CC1)CCC2 | 21.6
CO[C@@H]1CCN(C(=O)c2ccsc2)[C@@H]2CN(CC3CC3)C[C@@H]21 | -19.6
CCN1CC(C(=O)NCCc2csc(-c3ccncc3)n2)CCC1=O (centres undefined) | 1.86
CCc1nnc(C(C)N2CCN(CCC(C)(C)C)CC2)o1 (centres undefined) | 62.4
Brc1ccc(NCc2ccc(Cn3ccnc3)cc2)nc1 | -51.4
O=C([C@@H]1COC[C@H]2CN(C3CCOCC3)C[C@H]21)N1CCOCC1 | -5.69
CCC(C(=O)NCCc1coc(-c2ccc(C)cc2)n1)N(C)C (centres undefined) | 10.5
c1ccc(Cc2nnc(CN3CCCCC3Cn3cncn3)o2)cc1 (centres undefined) | 24

Compound | INHIBITION [%]
COCCN1CCN(Cc2c(C)noc2C)Cc2ccc(C)nc21 | 33
Cc1ccc(S(=O)(=O)N2CCCC(c3n[nH]cc3C(=O)N(C)C)C2)cc1 (centres undefined) | 11.8
COc1c(C)cnc(CN2CCCC(Cn3nc(C)nc3C)C2)c1C (centres undefined) | -1.14
CSCc1cccc(S(=O)(=O)N2CCCC2)c1 | 33.3
c1cnc(N2CCc3onc(CN4CCOCC4)c3C2)cn1 | 12.6
CS(=O)(=O)CCSc1cccc(C#N)c1 | 7.84
CCOc1ccccc1C(=O)Nn1c(C)cc(C)cc1=O | 44.1
Cc1cnn(CC2CN(Cc3nc(-c4ccccn4)no3)CCO2)c1 (centres undefined) | 21.6
CC(C)CN1CC2(CCN(C(=O)C3CSC(C)(C)C(=O)N3)CC2)CC1=O (centres undefined) | 12
O=C(NCc1ccc(-n2cncn2)nc1)c1cnccn1 | 48.3
O=C(COc1coc(CN2CCCCC2)cc1=O)NCc1ccccc1 | 9.48
O=C1CCNC(=O)N1CC(=O)N1CCC1c1ccc(F)cc1 (centres undefined) | -14.5
CC(C)CCN1C[C@@H]2C[C@H](C(=O)NCC(C)C)[C@H](C1)O2 | 61.3
Cc1cc(C2CCCN(C(=O)COc3cc(C)on3)C2)n[nH]1 (centres undefined) | -23.8
CC(C)NC(=O)c1cc2c(nc1N(C)C)CCN(S(=O)(=O)C1CC1)CC2 | -37.9
Nc1cc2c(nn1)CCN(C(=O)CCCC1CCCCC1)C2 | 70.8
CN(Cc1cn(-c2ccccc2)nn1)C1CCCN(c2cccnn2)C1 (centres undefined) | -9.76
Cn1nccc1CN1CCCC(COc2ccccc2F)C1 (centres undefined) | 17.4
Cc1nc(CN2C(=O)C[C@@H]3[C@@H]2CCN3CC2CCOCC2)cs1 | -5.08
O=C1CSC(c2ccsc2)c2c(n(C3CCOCC3)[nH]c2=O)N1 (centres undefined) | 67.1
CNCc1n[nH]c(=O)n1-c1cccc(Cl)c1Cl | 25.1
CN(C)Cc1cccc(-c2cccnc2C(=O)NCc2ccccn2)c1 | 14.85
